± gives the uncertainty stated by the source.
tested on: U87; test: cell viability relative to vehicle control; higher = less growth inhibition (less active); conditions: 10 µM; 72 h
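Also: viable cell number estimated from Alamar Blue fluorescence read at 560/90, part of a single-dose primary screen of an FDA-approved drug library.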

In order of rising cell viability:
1. O=C(O)C[C@H](O)C[C@H](O)/C=C/c1c(C2CC2)nc2ccccc2c1-c1ccc(F)cc1  28.6 ± 3.1%
2. CC(=O)O[C@@]12CO[C@@H]1C[C@H](O)[C@@]1(C)C(=O)[C@H](O)C3=C(C)[C@@H](OC(=O)[C@H](O)[C@@H](NC(=O)OC(C)(C)C)c4ccccc4)C[C@@](O)([C@@H](OC(=O)c4ccccc4)[C@H]21)C3(C)C  45.2 ± 1.5%
3. O=c1c(-c2ccccc2)c1-c1ccccc1 [diphenylcyclopropenone]  77.4 ± 6.9%
4. CNCCCCOc1ccccc1Cc1ccccc1 [Bifemelane]  96.1 ± 9.1%
5. COc1cc(C[C@@H](CO)[C@H](CO)Cc2ccc(O)c(OC)c2)ccc1O  96.4 ± 14%
6. Nc1nc2ccc(OC(F)(F)F)cc2s1 [Riluzole]  98.1 ± 1.5%
7. C[C@H]1[C@H](OC(=O)CCC(=O)O)O[C@@H]2O[C@@]3(C)CC[C@H]4[C@H](C)CC[C@@H]1[C@@]24OO3  98.9 ± 1.1%
8. O=C1[C@H](CC[C@H](O)c2ccc(F)cc2)[C@@H](c2ccc(O)cc2)N1c1ccc(F)cc1  99.1 ± 2.4%
9. O=C(c1ccc(F)cc1)C1CCN(CCn2c(=S)[nH]c3ccccc3c2=O)CC1 [Altanserin]  99.9 ± 2.9%
10. CC1=C(C(=O)O)N2C(=O)[C@@H](NC(=O)[C@H](N)c3ccccc3)[C@H]2SC1 [Cephalexin monohydrate]  100 ± 1.7%
11. Nc1ccn([C@H]2CC[C@@H](CO)O2)c(=O)n1  100 ± 2.5%
12. C=C1/C(=C\C=C2/CCC[C@]3(C)[C@@H]([C@H](C)/C=C/[C@@H](O)C4CC4)CC[C@@H]23)C[C@@H](O)C[C@@H]1O  100 ± 1.4%
13. COc1cc2nc(N3CCN(C(=O)C4CCCO4)CC3)nc(N)c2cc1OC (stereo not given) [Terazosin]  100.6 ± 0.86%
14. CC(C)C[C@H](NC(=O)[C@@H](COC(C)(C)C)NC(=O)[C@H](Cc1ccc(O)cc1)NC(=O)[C@H](CO)NC(=O)[C@H](Cc1c[nH]c2ccccc12)NC(=O)[C@H](Cc1cnc[nH]1)NC(=O)[C@@H]1CCC(=O)N1)C(=O)N[C@@H](CCCNC(=N)N)C(=O)N1CCC[C@H]1C(=O)NNC(N)=O  101.1 ± 0.58%
15. CNCC[C@H](Oc1cccc2ccccc12)c1cccs1  101 ± 4.5%
16. O=C(O)c1cc(/N=N/c2ccc(S(=O)(=O)Nc3ccccn3)cc2)ccc1O  102 ± 1.6%
17. C[C@@H]1C[C@H]2[C@@H]3C[C@H](F)C4=CC(=O)C(Cl)=C[C@]4(C)[C@@]3(F)[C@@H](O)C[C@]2(C)[C@@]1(O)C(=O)CO  102.1 ± 0.4%
18. CC(C)(O)c1ccccc1CC[C@@H](SCC1(CC(=O)O)CC1)c1cccc(/C=C/c2ccc3ccc(Cl)cc3n2)c1  101.8 ± 0.94%
19. CCN(CC)C(=O)C1(c2ccccc2)CC1CN (stereo not given) [Milnacipran]  102 ± 1.5%
20. CN1C(C(=O)Nc2ccccn2)=C(O)c2ccccc2S1(=O)=O [Piroxicam]  103 ± 3.7%
21. COCCOC(=O)C1=C(C)NC(C)=C(C(=O)OC(C)C)C1c1cccc([N+](=O)[O-])c1 (stereo not given)  103 ± 1.5%
22. CC[C@H]1OC(=O)[C@H](C)C(=O)[C@H](C)[C@@H](O[C@@H]2O[C@H](C)C[C@H](N(C)C)[C@H]2O)[C@](C)(OC)C[C@@H](C)C(=O)[C@H](C)[C@H]2N(CCCCn3cnc(-c4cccnc4)c3)C(=O)O[C@]12C  103.4 ± 0.35%
23. CN(C)CC[C@@H](c1ccc(Cl)cc1)c1ccccn1  104 ± 1.6%
24. C=CC1=C(C(=O)O)N2C(=O)[C@@H](NC(=O)/C(=N\OCC(=O)O)c3csc(N)n3)[C@H]2SC1  103.9 ± 0.8%
25. COC(=O)C1=C(C)NC(C)=C(C(=O)OC(C)C)C1c1cccc2nonc12 (stereo not given)  104.2 ± 0.44%
26. OCCN1CCN(CCCN2c3ccccc3Sc3ccc(C(F)(F)F)cc32)CC1 [Fluphenazine]  104.3 ± 0.93%
27. CC(=O)NCCCCCCNC(C)=O  103.9 ± 0.65%
28. CN(C)CCc1c[nH]c2ccc(C[C@H]3COC(=O)N3)cc12 [Zolmitriptan]  105 ± 1.6%
29. N[C@@H](C(=O)N[C@@H]1C(=O)N2C(C(=O)O)=C(CSc3cn[nH]n3)CS[C@H]12)c1ccc(O)cc1  105 ± 2.1%
30. C#C[C@]1(O)CC[C@H]2[C@@H]3[C@H](C)CC4=C(CCC(=O)C4)[C@H]3CC[C@@]21C  106 ± 2.1%
31. O=C1N(c2ccccc2)c2ccccc2C1(Cc1ccncc1)Cc1ccncc1  106 ± 2.1%
32. CN(C)CCOc1ccc(/C(=C(/CCCl)c2ccccc2)c2ccccc2)cc1  106 ± 1.8%
33. CC[C@H](C)C(=O)O[C@H]1C[C@H](O)C=C2C=C[C@H](C)[C@H](CC[C@@H](O)C[C@@H](O)CC(=O)O)[C@H]21 [PRAVASTATIN Sodium]  105.9 ± 0.46%
34. CCC(C)(C)N=C(NC#N)Nc1cccnc1  107 ± 1.1%
35. CNCC[C@@H](Oc1ccccc1C)c1ccccc1  108.2 ± 1%
36. CN1C2CCCC1CC(NC(=O)c1nn(C)c3ccccc13)C2 (stereo not given)  108 ± 0.83%
37. CC(C)(C#N)c1cc(Cn2cncn2)cc(C(C)(C)C#N)c1  109 ± 1.3%
38. Cc1[nH]c(=O)c(C#N)cc1-c1ccncc1  109 ± 2.6%
39. C[C@@H]1CN(CCCn2c3ccccc3c3ccccc32)C[C@H](C)N1 [Rimcazole]  109 ± 1.3%
40. COc1cc(CNC(=O)CCCC/C=C/C(C)C)ccc1O [Capsaicin]  109 ± 1.5%

Source: the supplement of paper PMC3898565
